Laboratory results as given in ChEMBL document CHEMBL3988442, “University of Dundee, Small-Polar-MMV Screening Library” (2021).
For some assays here: Potency and affinity values are given separately.

Legend:
Parameters in all cases: scale not given: direction of the effect not stated beside the values
[1] = molecular target: Protein translocase subunit SecA (Escherichia coli (strain K12)) (UniProt P10408); assay: Assay to Identify E. coli SecA ATPase Inhibitors; type: functional; details: 30 µM
[2] = molecular target: T1, Ubiquitin-activating enzyme e1, putative (Leishmania donovani (strain BPK282A1)) (UniProt E9BSI1); assay: Leishmania donovani Ubiquitin Activating Enzyme (LdE1); type: functional; details: 30 µM
T1 sequence (whole entry): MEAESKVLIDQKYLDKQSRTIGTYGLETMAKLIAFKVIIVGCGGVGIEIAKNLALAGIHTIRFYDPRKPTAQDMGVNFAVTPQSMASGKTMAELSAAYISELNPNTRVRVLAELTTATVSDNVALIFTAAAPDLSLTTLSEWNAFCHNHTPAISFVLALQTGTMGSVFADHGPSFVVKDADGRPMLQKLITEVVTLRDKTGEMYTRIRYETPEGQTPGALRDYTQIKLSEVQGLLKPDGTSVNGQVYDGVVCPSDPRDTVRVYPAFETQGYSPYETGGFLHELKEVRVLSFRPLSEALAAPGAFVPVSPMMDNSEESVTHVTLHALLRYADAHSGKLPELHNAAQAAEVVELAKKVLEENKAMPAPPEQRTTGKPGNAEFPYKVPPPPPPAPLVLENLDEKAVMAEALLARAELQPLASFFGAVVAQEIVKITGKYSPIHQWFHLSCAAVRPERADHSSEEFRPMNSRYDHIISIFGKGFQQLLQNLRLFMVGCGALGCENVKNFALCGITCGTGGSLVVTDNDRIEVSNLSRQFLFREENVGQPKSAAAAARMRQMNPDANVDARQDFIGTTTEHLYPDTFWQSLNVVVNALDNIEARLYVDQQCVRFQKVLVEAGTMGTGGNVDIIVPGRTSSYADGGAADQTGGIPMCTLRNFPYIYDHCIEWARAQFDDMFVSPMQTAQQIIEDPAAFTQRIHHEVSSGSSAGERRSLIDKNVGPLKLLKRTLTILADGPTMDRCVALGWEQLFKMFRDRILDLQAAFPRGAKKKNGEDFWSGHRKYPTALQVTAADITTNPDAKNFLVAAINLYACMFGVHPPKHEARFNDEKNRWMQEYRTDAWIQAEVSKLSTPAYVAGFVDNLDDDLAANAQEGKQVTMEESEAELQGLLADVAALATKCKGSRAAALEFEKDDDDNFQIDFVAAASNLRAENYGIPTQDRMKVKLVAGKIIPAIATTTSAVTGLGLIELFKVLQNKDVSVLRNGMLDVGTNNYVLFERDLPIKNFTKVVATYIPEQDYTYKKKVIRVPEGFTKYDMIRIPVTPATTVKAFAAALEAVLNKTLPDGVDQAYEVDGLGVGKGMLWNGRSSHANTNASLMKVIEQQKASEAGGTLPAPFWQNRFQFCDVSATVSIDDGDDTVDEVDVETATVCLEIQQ

[3] = molecular target: AMP-activated protein kinase, AMPK (Homo sapiens) (UniProt P54646+O43741+P54619+Q9UGJ0+Q9Y478+Q13131+Q9UGI9); assay: AMP-dependent Kinase enzyme assay. An in vitro enzyme assay that detects ADP turnover that is directly proportional to AMPK activity. This uses naive AMPK that is activated during the assay with MK-8722; type: functional; details: 30 µM
[4] = molecular target: Sialic acid-binding Ig-like lectin 9 (Homo sapiens) (UniProt Q9Y336); assay: Hs-Siglec9 ALPHAscreen SOP 20170721; details: 10 µM
[5] = tested on: Trypanosoma cruzi; assay: Trypanosoma cruzi phosphomannomutase and mannose-1-phosphate guanylyltransferase assay; type: functional; details: 10 µM
[6] = molecular target: T2, Arginase-2, mitochondrial (Homo sapiens) (UniProt P78540); assay: in vitro enzyme assay to detect the production of urea directly proportional to the activity of Arginase II; type: functional; details: 33.3 µM; also: in the data most compounds retested in dose-response had high values
T2 sequence (whole entry): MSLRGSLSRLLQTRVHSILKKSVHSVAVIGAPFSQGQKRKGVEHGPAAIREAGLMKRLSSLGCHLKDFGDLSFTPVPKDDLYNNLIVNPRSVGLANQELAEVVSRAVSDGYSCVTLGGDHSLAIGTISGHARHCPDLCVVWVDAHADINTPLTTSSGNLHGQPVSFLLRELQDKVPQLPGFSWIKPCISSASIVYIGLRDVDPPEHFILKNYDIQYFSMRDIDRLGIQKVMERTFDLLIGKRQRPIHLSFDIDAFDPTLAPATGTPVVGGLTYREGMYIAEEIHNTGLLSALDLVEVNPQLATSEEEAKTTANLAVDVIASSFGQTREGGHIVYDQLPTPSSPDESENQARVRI

[7] = molecular target: T3, Proteasome subunit beta (Trypanosoma cruzi) (UniProt O96673); assay: Trypanosoma cruzi proteasome chymotrypsin-like activity (TcProtChymo) assay.; also: in the data most compounds retested in dose-response had high values; type: functional; details: 9.37 µM
T3 sequence (whole entry): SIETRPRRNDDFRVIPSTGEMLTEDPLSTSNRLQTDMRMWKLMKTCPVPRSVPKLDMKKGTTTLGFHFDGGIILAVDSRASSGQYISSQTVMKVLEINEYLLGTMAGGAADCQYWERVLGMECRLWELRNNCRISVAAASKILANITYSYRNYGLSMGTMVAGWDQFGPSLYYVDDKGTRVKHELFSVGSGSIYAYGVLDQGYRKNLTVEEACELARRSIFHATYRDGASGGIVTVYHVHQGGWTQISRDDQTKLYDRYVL

[8] = organism: Homo sapiens; assay: To identify inhibition of the IFN signalling (Jak-Stat) pathway via expression of an eGFP reporter gene under the control of an IFN-stimulated response element (ISRE) containing MxA promoter.; type: functional; details: 30 µM
[9] = molecular target: T4, Tyrosyl-tRNA synthetase, putative (Trypanosoma cruzi (strain CL Brener)) (UniProt Q4DSP6); assay: Trypanosoma cruzi tyrosyl tRNA synthetase (TcYRS) _High Tyrosine SOP; type: functional; details: 30 µM; also: in the data most compounds retested in dose-response had high values
T4 sequence (whole entry): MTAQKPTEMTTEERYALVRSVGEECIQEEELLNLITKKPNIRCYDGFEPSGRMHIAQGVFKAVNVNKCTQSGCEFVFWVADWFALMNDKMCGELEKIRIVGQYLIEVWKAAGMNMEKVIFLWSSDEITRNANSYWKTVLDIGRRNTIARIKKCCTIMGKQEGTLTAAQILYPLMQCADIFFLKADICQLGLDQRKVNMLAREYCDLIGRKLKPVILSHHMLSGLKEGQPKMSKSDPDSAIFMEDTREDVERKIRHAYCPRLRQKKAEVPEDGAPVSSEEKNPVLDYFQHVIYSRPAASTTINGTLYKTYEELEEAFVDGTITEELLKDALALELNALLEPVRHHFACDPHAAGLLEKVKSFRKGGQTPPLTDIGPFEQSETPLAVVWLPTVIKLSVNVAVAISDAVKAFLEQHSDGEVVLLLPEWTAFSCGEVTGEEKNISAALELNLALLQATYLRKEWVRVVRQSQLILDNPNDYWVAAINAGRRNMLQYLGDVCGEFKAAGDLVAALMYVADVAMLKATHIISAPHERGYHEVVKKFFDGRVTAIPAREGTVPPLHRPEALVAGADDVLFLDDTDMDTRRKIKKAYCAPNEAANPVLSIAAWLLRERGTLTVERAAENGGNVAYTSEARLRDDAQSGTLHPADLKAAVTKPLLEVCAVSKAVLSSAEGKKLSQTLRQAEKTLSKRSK

[10] = molecular target: T4, Tyrosyl-tRNA synthetase, putative (Trypanosoma cruzi (strain CL Brener)); assay: Trypanosoma cruzi tyrosyl tRNA synthetase (TcYRS) SOP; type: functional; details: 30 µM
[11] = molecular target: Chromo domain-containing protein 1 (Saccharomyces cerevisiae (strain ATCC 204508 / S288c) (Baker's yeast)) (UniProt P32657); assay: ScCHD-1 Enzyme Inhibition Assay; type: functional; details: 30 µM; also: in the data most compounds retested in dose-response had high values
Chain of Chromo domain-containing protein 1 (Saccharomyces cerevisiae (strain ATCC 204508 / S288c) (Baker's yeast)) (P32657 whole entry, the tested form may be a part): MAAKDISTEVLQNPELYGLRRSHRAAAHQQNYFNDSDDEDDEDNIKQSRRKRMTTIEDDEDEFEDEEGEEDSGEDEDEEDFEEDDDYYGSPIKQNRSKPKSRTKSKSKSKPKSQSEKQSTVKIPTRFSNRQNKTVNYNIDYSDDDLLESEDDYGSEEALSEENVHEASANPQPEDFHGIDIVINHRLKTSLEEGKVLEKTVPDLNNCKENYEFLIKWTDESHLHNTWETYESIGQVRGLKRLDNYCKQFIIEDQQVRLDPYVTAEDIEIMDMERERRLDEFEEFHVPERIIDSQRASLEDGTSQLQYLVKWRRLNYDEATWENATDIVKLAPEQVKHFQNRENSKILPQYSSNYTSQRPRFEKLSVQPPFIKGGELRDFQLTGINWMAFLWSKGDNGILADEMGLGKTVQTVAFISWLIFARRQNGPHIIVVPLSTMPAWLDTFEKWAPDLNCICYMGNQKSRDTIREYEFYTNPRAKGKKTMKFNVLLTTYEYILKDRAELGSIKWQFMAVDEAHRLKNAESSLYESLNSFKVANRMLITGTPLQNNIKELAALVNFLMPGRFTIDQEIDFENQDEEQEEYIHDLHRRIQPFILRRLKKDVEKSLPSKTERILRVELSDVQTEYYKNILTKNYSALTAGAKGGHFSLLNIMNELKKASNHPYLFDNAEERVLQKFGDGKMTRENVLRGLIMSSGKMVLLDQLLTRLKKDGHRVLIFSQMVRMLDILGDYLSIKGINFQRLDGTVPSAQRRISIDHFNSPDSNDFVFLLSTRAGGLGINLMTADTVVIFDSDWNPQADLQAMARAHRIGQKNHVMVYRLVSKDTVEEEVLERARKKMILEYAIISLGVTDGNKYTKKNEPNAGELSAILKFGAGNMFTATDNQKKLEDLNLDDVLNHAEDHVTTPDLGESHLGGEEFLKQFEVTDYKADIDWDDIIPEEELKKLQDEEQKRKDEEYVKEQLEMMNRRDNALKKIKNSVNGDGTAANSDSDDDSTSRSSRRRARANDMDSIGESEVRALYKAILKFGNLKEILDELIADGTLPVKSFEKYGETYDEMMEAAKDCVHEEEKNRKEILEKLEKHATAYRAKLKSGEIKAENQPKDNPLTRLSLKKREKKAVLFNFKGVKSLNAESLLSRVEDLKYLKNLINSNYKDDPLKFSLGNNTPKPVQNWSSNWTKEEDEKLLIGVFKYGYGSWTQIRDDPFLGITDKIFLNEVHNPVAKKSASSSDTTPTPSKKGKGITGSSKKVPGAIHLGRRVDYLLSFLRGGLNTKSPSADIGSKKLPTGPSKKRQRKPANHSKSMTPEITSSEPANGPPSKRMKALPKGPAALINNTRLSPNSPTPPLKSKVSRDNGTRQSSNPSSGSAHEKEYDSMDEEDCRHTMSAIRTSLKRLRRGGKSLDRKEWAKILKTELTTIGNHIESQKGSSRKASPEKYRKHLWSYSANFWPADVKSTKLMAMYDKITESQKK

Chain of Protein translocase subunit SecA (Escherichia coli (strain K12)) (P10408 whole entry): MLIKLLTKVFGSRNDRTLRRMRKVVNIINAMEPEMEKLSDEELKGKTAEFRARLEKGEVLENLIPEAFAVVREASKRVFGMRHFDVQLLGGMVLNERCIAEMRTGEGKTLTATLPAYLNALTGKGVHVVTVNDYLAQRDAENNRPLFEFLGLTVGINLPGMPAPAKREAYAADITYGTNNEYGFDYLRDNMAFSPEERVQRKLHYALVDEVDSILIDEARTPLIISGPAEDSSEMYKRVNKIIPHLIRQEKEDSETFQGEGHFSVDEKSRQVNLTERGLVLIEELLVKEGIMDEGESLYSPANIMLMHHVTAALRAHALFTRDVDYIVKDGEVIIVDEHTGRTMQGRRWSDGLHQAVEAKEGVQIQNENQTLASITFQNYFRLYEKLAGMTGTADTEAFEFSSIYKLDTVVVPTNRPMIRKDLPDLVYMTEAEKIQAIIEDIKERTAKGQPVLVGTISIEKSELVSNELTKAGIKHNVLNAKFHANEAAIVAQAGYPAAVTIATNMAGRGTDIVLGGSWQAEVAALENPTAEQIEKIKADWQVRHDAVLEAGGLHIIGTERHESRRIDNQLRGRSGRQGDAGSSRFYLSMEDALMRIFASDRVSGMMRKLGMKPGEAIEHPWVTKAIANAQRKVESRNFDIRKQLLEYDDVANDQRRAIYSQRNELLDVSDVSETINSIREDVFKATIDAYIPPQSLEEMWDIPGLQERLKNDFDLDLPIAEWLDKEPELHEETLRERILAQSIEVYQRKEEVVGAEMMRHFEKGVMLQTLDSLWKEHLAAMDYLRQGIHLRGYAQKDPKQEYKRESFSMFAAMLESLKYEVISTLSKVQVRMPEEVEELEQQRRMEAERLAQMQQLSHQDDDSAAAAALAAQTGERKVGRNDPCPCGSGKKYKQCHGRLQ
Chain of Sialic acid-binding Ig-like lectin 9 (Homo sapiens) (Q9Y336 whole entry): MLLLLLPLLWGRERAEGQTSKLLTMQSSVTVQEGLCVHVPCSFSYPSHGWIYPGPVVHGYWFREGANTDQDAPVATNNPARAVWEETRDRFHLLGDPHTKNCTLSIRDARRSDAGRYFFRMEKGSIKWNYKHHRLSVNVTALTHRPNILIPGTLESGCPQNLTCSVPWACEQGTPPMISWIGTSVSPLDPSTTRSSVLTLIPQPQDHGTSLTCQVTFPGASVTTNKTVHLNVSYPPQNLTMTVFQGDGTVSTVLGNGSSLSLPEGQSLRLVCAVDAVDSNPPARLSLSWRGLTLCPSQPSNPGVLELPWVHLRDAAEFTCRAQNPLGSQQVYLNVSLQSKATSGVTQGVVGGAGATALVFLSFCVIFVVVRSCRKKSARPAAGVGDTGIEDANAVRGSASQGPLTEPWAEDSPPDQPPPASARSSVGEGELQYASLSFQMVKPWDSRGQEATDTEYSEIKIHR

Row | SMILES | Percent Effect [1] | Percent Effect [2] | Percent Effect [3] | Percent Effect [4] | Percent Effect [5] | Percent Effect [6] | Percent Effect [7] | Percent Effect [8] | Percent Effect [9] | Percent Effect [10] | Percent Effect [11]
1 | Cc1cccc(C(=O)NC(CN2CCCC2=O)c2ccccc2)n1 (configuration not stated) | -2.94% | 13.2% | -3.02% | 7.02% | 5.83% | 6.13% | 8.35% | -4.47% | 5.39% | 21.9% | -10.3%
2 | c1cnc(-c2nc(CNCCn3cccn3)cs2)nc1 | -0.355% | -2.63% | 7.92% | -0.779% | -1.5% | -2.68% | 7.18% | 9.32% | -0.49% | -4.88% | -6.78%
3 | COc1c(C2CCCN2C(=O)c2ccnc(N(C)C)c2)c(C)nn1C (configuration not stated) | -4.71% | 5.2% | 4.01% | 13.2% | -4.21% | 2.74% | 5.58% | 14% | 4.76% | 7.06% | -20%
4 | Cc1cnn(CC2CCCCN2CC(=O)Nc2c(C)n[nH]c2C)c1 (configuration not stated) | -3.93% | 6.33% | 8.13% | 0.215% | -4.62% | -5.81% | 6.86% | 16.1% | 1.04% | 10.1% | -14.4%
5 | Cn1cc(CN2CCCn3cnc(CN4CCCC4=O)c3C2)cn1 | -2.78% | -2.67% | 4.3% | 32.8% | -1.74% | -23.5% | 3.76% | -13.1% | 1.04% | 2.5% | -4.19%
6 | Cc1cc(NC(=O)CN2CCOC(Cn3cccn3)C2)n(C)n1 (configuration not stated) | -5.44% | 0% | 5.74% | -1.25% | 1.27% | -1.05% | -1.86% | 15.9% | 2.86% | 9.41% | -16.3%
7 | O=C(COc1ccccc1)N1CCC[C@]2(C[C@H](OCC3CC3)CO2)C1 | -0.456% | 7.79% | 0.996% | -3.06% | -3.45% | 14.8% | 22.1% | 3.98% | 8.47% | 16.7% | -7.91%
8 | O=C1NC2(CCN(C(=O)c3ccccc3)CC2)CC1c1cccnc1 (configuration not stated) | -4.51% | -2.74% | -3.55% | 5.92% | 9.32% | -6.39% | 2.65% | -28.6% | 6.25% | 13.6% | -2.24%
9 | CN1CC2(CCN(Cc3ccoc3)CC2)COc2ccccc2S1(=O)=O | -0.535% | 2.7% | -0.665% | 1.6% | -3.23% | 5.21% | 14.8% | 4.83% | 7.53% | 13.6% | -2.59%
10 | CSc1ccccc1CN1CCCn2nc(CNC(=O)N(C)C)cc2C1 | -2.86% | 8.22% | -6.48% | 20.7% | 3.13% | 4.09% | 6.92% | 9.78% | 4.3% | 12.5% | 97.4%
11 | Cc1cccc(-c2noc(CN3CC(n4cc(C)cn4)C3)n2)c1 | -0.775% | -13% | -3.33% | 7.4% | 5.24% | -2.85% | 27.4% | 26.4% | 1.94% | 14.6% | -5.58%
12 | Cc1nn(C)c(C)c1C1CCCN1C(=O)CCc1cscn1 (configuration not stated) | -2.32% | -5.26% | -4.9% | 0.0636% | 0.467% | 0.36% | 6.18% | -8.57% | 1.48% | 1.24% | 2.83%
13 | CCCC(Nc1c(C#N)c(=O)n(C)c(=O)n1C)c1ccc(F)cc1F (configuration not stated) | -5.68% | 10.1% | 0.965% | 11% | 5.19% | 4.18% | 0.573% | 1.79% | 7.39% | 13.9% | -4.28%
14 | Cc1cc(C(N)=O)ccc1NC(=O)c1nc(N2CCCC2)ncc1Cl | 0.24% | 0% | -4.73% | -1.27% | -8.4% | 6.67% | 11.1% | 1.42% | 5.94% | 3.66% | 2.96%
15 | Cn1ccc(C(=O)N2CCC(Cc3cnc4[nH]ccc4c3)CC2)n1 | -2.94% | 6.76% | 13% | 2.89% | -0.395% | 1.16% | 7.64% | 7.58% | 4.3% | 14.3% | -4.7%
16 | c1ccc(Cc2noc(CNC3CCc4ncnn4C3)n2)cc1 (configuration not stated) | -2.79% | 16.2% | -4.03% | 4.98% | 3.81% | -3.88% | 8.44% | 1.98% | 10.9% | 25.6% | -5.11%
17 | NCC(=O)N1CCCC(c2cncc(Nc3ncccn3)n2)C1 (configuration not stated) | -3.81% | 9.46% | 17.7% | 18% | -2.57% | -3.48% | 10.3% | 5.7% | 5.38% | 11.7% | 2.63%
18 | Cc1nc(CN2CCC(CNC(=O)Nc3ccccn3)CC2)oc1C | -6.4% | 2.7% | -0.75% | -0.537% | -1.27% | -0.744% | -1.46% | -2.29% | 4.3% | 11.1% | -2.16%
19 | CC(=O)Nc1c(C)cnn1Cc1cc(F)ccc1F | -3.16% | 0% | 0.653% | 2.06% | -3.99% | 1.56% | 2.09% | 12.2% | 2.73% | 6.17% | -0.196%
20 | COc1cc(CNCCc2cnn(C)c2)cc2c1OCCO2 | -5.21% | 10.5% | 1.71% | 15.7% | 1.32% | -1.92% | 10.2% | 0.122% | 4.41% | 12.2% | -6.6%
21 | COc1cc2cc(C(=O)N[C@@H](C)C(=O)O)n(C)c2c(OC)c1OC | 0.309% | 4% | 0.773% | 3.31% | -5.89% | -12.8% | 13.1% | 0.994% | 8.47% | 7.69% | -9.47%
22 | Cc1ccc2cnn(CCC(=O)NCc3c(C)nn(C)c3C)c2c1 | -6.31% | 2.6% | 0.586% | 1.87% | 0.492% | -1.38% | 8.98% | 7.06% | 3.23% | 6.17% | -1.97%
